The values below come from PubChem BioAssay (Tox21).

Results filed as inconclusive are left out. Calls of active or inactive are those of the source. The call rests on the fitted dose curve.

This assay deals with Peroxisome proliferator-activated receptor gamma (Homo sapiens) (UniProt P37231). The experiment in a line: qHTS assay to identify small molecule antagonists of the peroxisome proliferator-activated receptor gamma (PPARg) signaling pathway (AID 743191). Further: nearly all actives have a fitted effect of over 30% in size. Particulars: HEK293H PPARg-UAS-bla, beta-lactamase ratio, antagonist, 17 h; series mostly up to 62.6 µM. From the text: U.S. Tox21 Program National Center for Advancing Translational Sciences [NCATS] NIH Chemical Genomics Center [NCGC] U.S. Environmental Protection Agency [EPA] National Institutes of Environmental Health Sciences [NIEHS] National Toxicology Program [NTP] U.S. Food and Drug Administration [FDA] Tox21 Assay Overview: The peroxisome proliferator-activated receptors (PPARs) are lipid-activated transcription factors of the nuclear receptor superfamily with three distinct subtypes namely PPAR alpha, PPAR delta (also called PPAR beta) and PPAR gamma (PPARg). All these subtypes heterodimerize with Retinoid X receptor (RXR) and these heterodimers regulate transcription of various genes. PPAR-gamma receptor (glitazone receptor) is involved in the regulation of glucose and lipid metabolism. To identify the compounds that inhibit PPAR-gamma signaling, GeneBLAzer PPAR gamma UAS-bla HEK293H cell line (Invitrogen, Carlsbad, CA, USA) containing a beta-lactamase reporter gene under control of an Upstream Activator Sequence (UAS) was used to screen the Tox21 compound library.
Chain of Peroxisome proliferator-activated receptor gamma (Homo sapiens) (P37231 whole entry, looked up): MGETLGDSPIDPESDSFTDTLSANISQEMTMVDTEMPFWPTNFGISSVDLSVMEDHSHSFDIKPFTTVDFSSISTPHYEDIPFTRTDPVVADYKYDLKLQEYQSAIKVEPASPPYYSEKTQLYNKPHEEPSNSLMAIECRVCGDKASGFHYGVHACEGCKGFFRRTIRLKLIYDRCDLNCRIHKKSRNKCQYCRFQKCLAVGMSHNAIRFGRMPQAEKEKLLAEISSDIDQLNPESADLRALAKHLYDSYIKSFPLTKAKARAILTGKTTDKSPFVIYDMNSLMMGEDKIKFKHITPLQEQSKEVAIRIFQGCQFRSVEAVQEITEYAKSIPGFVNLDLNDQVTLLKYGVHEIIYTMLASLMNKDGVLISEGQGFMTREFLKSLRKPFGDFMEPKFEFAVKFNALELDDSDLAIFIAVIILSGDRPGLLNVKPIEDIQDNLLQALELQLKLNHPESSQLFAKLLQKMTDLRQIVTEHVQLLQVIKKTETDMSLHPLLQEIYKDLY
Tox21 Assay Protocol Summary: PPARg-bla cells were dispensed at 3000 cells/6uL/well in 1536-well black wall/clear bottom plates using a Multidrop Combi (Thermo Fisher Scientific, Waltham, MA) dispenser. After the assay plates were incubated at 37C and 5% CO2 for 5 h, 23 nL of compounds dissolved in DMSO, positive controls or DMSO only was transferred to the assay plate by a Pintool station (Kalypsys, San Diego, CA). The assay plates were incubated at 37C for 17 h. After 1 uL of LiveBLAzerTM B/G FRET substrate was added using a Bioraptr Flying Reagent Dispenser (FRD) workstation (Beckman Coulter, Indianapolis, IN, USA), the plates were incubated at room temperature for 1 h, and fluorescence intensity was measured by an Envision plate reader (PerkinElmer, Shelton, CT).
For orientation: qHTS replaces the single test concentration by a dilution series.
With `O=C(O)c1cc(C(=O)O)cc(S(=O)(=O)O)c1`, the outcome was inactive. In the case of `C[Si](O[Si](C)(C)C)O[Si](C)(C)C` it was “inactive”; in that of `C=C(C)C(=O)O[C@H]1C[C@@H]2CC[C@@]1(C)C2(C)C`, “inactive”. For `O=C(O)c1ccccc1C(c1ccc(O)cc1)c1ccc(O)cc1`, the result was inactive.

Regarding `O=c1[nH]c(=O)n([C@H]2CCCO2)cc1F`, the outcome was inactive. As to `CCCCC(CC)COC(=O)CCCCC(=O)OCC(CC)CCCC` (stereo not given), the result was inactive. As to `ON=C1CCCCC1`, the result was inactive. In the case of `Nc1ccccc1[N+](=O)[O-]`, the result was inactive. In the case of `COc1ccc(Nc2ccccc2)c(C)c1` it was “inactive”; in that of `OC[C@H]1O[C@@](CO)(O[C@H]2O[C@H](CO)[C@@H](O)[C@H](O)[C@H]2O)[C@@H](O)[C@@H]1O`, “inactive”. In the case of `C#C[C@]1(O)CC[C@H]2[C@@H]3CCC4=CC(=O)CC[C@@H]4[C@H]3CC[C@@]21C` it was “inactive”. For `CCCCCCCCCCCCS` the value was “inactive”; for `CCOC(=O)NNc1nncc2ccccc12`, “inactive”; for `Fc1ccc(Br)cc1`, “inactive”.

Turning to `CCCCCCCCCCCCCCO`, the result was inactive. Regarding `O=c1[nH]c(=O)n([C@H]2C[C@H](O)[C@@H](CO)O2)cc1Br`, the outcome was inactive. For `CC(C)c1ccc(S(=O)(=O)O)cc1` the value was “inactive”. In the case of `C=CCOC(=O)c1ccccc1C(=O)OCC=C` it was “inactive”; in that of `O=C(O)CC(C(=O)O)C(CC(=O)O)C(=O)O` (stereo not given), “inactive”. As to `CC[C@H](C)C(=O)O[C@H]1C[C@@H](C)C=C2C=C[C@H](C)[C@H](CC[C@@H]3C[C@@H](O)CC(=O)O3)[C@H]21`, the outcome was inactive. For `O=S(=O)(O)c1ccc2ccccc2c1` the value was “inactive”; for `FC(F)(F)c1ccc(Cl)c(Cl)c1`, “inactive”.

As to `CC(=O)Nc1ccccc1`, the outcome was inactive.

For `CCCCCCCC(=O)OC`, the outcome was inactive. For `c1ccc2c(c1)ccc1ccccc12` the value was “inactive”; for `CCc1cccc(C)c1N`, “inactive”. For the compound `O=C(O)c1cc(=O)c2c(OCC(O)COc3cccc4oc(C(=O)O)cc(=O)c34)cccc2o1`, the result was inactive.

For `O=[N+]([O-])c1ccc(/C=C/c2ccc([N+](=O)[O-])cc2S(=O)(=O)O)c(S(=O)(=O)O)c1`, the outcome was inactive. On to `CSCCC=O`, for which the outcome was inactive. Take `CC(=O)c1ccccc1`: the outcome was inactive. For `CC(=O)CC(=O)Nc1ccccc1` the value was “inactive”; for `CC(=O)CC(=O)Nc1ccccc1C`, “inactive”; for `CC(=O)OCC(=O)[C@@]12N=C(C)O[C@@H]1C[C@H]1[C@@H]3CCC4=CC(=O)C=C[C@]4(C)[C@H]3[C@@H](O)C[C@@]12C`, “inactive”. For `O=C(O)c1ccc(C(=O)O)cc1` the value was “inactive”; for `CCCCCOC(C)=O`, “inactive”; for `O=C(O)[C@H](O)[C@@H](O)[C@H](O)[C@H](O)CO`, “inactive”. For `C#CCN(C)Cc1ccccc1` the value was “inactive”; for `O=C(Oc1ccccc1)c1ccccc1`, “inactive”. As for `CCCCC(CC)CO` (stereo not given), the outcome was inactive. Take `CN(C)CCOCCN(C)C`: the outcome was inactive.
